Screening data (PubChem)
Compounds with a hit are over-represented: about 0.49% of the library has one in this group of screens.
EPAC1 antagonist = EPAC1 (human) antagonism; EPAC1 GEF assay, Rap1b-BODIPY-GDP exchange fluorescence; actives 0.14% (n = 360,000); AID 720709; Potency, µM (top dose mostly 115 µM), without a hit: at the highest dose activity change, negative = inhibition, most hits filed as inhibitors; O95398;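 further: plate controls were vehicle for no effect and positive control for full effect; nearly all actives have a fitted effect of over 50% in size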
EPAC2 agonist = EPAC2 (human) agonism. Q8WZA2. EPAC2 activation, biochemical qHTS; response scale: 100% = 6.5 mM cAMP response. Potency, µM (highest dose often 154 µM), inactives show top-dose activation, actives largely listed as activators. actives 0.079% (n = 360,000). AID 720711; further: nearly all actives have a fitted effect of over 50% in size
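Fluorescence exchange assay: 100 nM EPAC2 with 250 nM RAP1B-BODIPY-GDP and 50 uM GDP; compounds tested as a concentration-titration series (qHTS). Loss of Rap1-bound BODIPY-GDP fluorescence read at 480/540 nm; data normalized to 6.5 mM cAMP.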
EPAC2 antagonist = blocks human EPAC2 exchange factor; actives 0.18% (n = 360,000); Potency, µM (doses to about 114 µM), without a hit: top-dose activity, negative = inhibition, hits mostly inhibitors; EPAC2 GEF exchange of Rap1B-BODIPY-GDP, fluorescence; further: on the % scale 0 is the no-effect control and ±100 the full control effect; nearly all actives have a fitted effect of over 45% in size
EPAC1 agonist = activates human EPAC1 exchange factor; AID 720707; EPAC1 agonist qHTS, biochemical assay; response scale: 100% = response to 6.5 mM cAMP; O95398; actives 0.073% (n = 360,000); Potency, µM (series often up to 154 µM), for inactives: top-dose activation, actives largely listed as activators; further: nearly all actives have a fitted effect of over 60% in size
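Normalized to 6.5 mM cAMP, activity reflects EPAC1-catalysed release of BODIPY-GDP from Rap1B, followed kinetically over 30 min at 480 nm excitation, 540 nm emission. Reaction contained 100 nM EPAC1, 250 nM Rap1B-BODIPY-GDP, 50 uM GDP.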
USP1-UAF1 inh = inhibitors of human USP1/UAF1 deubiquitinase. O94782. recombinant USP1/UAF1, Ub-Rhodamine cleavage fluorescence. Potency, µM (doses to about 57.1 µM), inactives show at the highest dose activity change, negative = inhibition, most hits filed as inhibitors. actives 0.23% (n = 390,000); further: on the % scale 0 is the no-effect control and ±100 the full control effect; nearly all actives have a fitted effect of over 60% in size
Target sequence (O94782 whole entry, looked up): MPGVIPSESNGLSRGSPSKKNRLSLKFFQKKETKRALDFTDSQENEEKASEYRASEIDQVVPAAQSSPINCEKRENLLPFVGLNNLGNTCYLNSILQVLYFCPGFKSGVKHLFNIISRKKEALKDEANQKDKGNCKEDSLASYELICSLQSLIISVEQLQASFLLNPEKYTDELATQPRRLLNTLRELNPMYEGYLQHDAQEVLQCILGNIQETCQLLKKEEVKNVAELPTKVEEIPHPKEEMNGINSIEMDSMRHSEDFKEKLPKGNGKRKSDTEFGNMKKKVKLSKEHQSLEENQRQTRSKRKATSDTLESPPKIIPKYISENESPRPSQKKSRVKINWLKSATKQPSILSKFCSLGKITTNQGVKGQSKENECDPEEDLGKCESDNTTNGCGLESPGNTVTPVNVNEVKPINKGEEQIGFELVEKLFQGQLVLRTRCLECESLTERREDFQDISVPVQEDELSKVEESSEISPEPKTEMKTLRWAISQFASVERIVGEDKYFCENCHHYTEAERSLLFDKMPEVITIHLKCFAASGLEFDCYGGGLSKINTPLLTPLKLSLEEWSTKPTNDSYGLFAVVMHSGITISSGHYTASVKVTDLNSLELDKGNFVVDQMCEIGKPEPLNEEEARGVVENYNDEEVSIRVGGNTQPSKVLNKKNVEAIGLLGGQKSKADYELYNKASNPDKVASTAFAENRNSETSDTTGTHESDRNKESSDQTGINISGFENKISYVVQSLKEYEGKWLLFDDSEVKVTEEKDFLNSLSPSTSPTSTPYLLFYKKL
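1 nM enzyme complex + cpd, 15 min RT; start with Ub-Rho 150nM final; kinetic fluorescence ex 480/em 540, 6 reads q60 s. Buffer 50mM HEPES pH 7.8, 0.5mM EDTA, 0.1 mg/ml BSA, 1mM TCEP, 0.01% Tween-20.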
The depositor's hits bear a star; ? = inconclusive; · = no result shown; + = active, no number. The call rests on the fitted dose curve; in most records, active means well fitted curve in the direction sought with a large enough effect; inconclusive means small, poorly fitted or top-dose-only effect, or another doubt; inactive means no such curve, though single readings can be large; an effect the other way counts as inactive or inconclusive. Potency means the concentration at half of the fitted maximal effect.

SMILES	EPAC1 antagonist	EPAC2 agonist	EPAC2 antagonist	EPAC1 agonist	USP1-UAF1 inh
O=c1[nH]cc(N=Cc2cc(Cl)cc(Cl)c2O)c(=O)[nH]1	-6%	-8%	-17%	100µM*	?
Cc1cc(F)ccc1NC(=O)CN1C(=O)CCc2cc(S(=O)(=O)N3CCOCC3)ccc21	·	·	·	·	-22%
CC1CCCCN1C(=O)CSc1n[nH]c(-c2ccccc2Cl)n1 (configuration not stated)	·	·	·	·	-7%
CCN(c1ccc(OC)cc1)S(=O)(=O)c1ccc2[nH]c3c(c2c1)CCCCC3	·	·	·	·	-12%
Cc1cccc(N2CCN(S(=O)(=O)c3ccc4c(c3)CCN4C(=O)CCC(=O)O)CC2C)c1 (configuration not stated)	20µM*	13%	61%	56µM*	-13%
Cc1cc(C)n(-c2nc(C)c(C)c(=O)n2CC(=O)Nc2ccc(Cl)c(Cl)c2)n1	·	·	·	·	16%
O=C1c2cccc(NCCNCCO)c2C(=O)c2cccc(NCCNCCO)c21	-22%	8%	-12%	-1%	-8%
S=c1[nH]nc(-c2cc(-c3ccccc3)n[nH]2)n1/N=C/c1ccc(Cl)c(Cl)c1	56µM*	5%	?	63µM*	3%
CCCOc1cc2c(C#N)c(N3CCCC3)nc(N)c2c(N)n1	-22%	21%	8%	-5%	28µM*
O=C(O)c1cc(Cl)ccc1-c1ccc(/C=C/c2cc(C(F)(F)F)[nH]c(=O)n2)o1	473%	100µM*	273%	89µM*	28µM*
CCOC(=O)N1CCc2c(sc(NCc3ccc(N(C)C)cc3)c2C(=O)Nc2ccc(OC)cc2)C1	·	·	·	·	28µM*
CCOC(=O)c1c(C)sc(-c2c(-c3ccc4c(c3)OCCO4)[nH]c3c2c(=O)[nH]c(=O)n3C)c1O	·	·	·	·	25µM*
NC(=O)CSc1nc2c(sc3ccccc32)c(=O)n1CCCC(=O)NCC1CCCO1 (configuration not stated)	123%	-4%	92%	+	?
COc1ccc(N2CCN(C(=O)CS(=O)(=O)c3cccc4nsnc34)CC2)cc1	·	·	·	·	-5%
CC(=Nc1ccc(C)cc1C)c1sc2ccccc2c1O	28%	?	5%	29%	35µM*
CCc1ccc(S(=O)(=O)/N=C2\C=C(Nc3cccc(C(=O)O)c3)C(=O)c3ccccc32)cc1	?	4%	?	-8%	5.6µM*
CC1CCN(c2ccc3c(c2)S(=O)(=O)c2cccc(C(=O)NC[C@@H]4CCCO4)c2C3=O)CC1	-24%	112µM*	5%	7%	?
COc1ccccc1Oc1ncnc2c1oc1ccccc12	-19%	12%	79µM*	16%	-5%
CCc1ccccc1Nc1nc2ccccc2c2nncn12	·	·	·	·	-3%
Cc1ccc(S(=O)(=O)NC2=C(N3CCN(Cc4ccccc4)CC3)C(=O)c3ccccc3C2=O)cc1	10%	4%	-4%	5%	-6%
Cn1ccnc1C(O)c1ccccc1 (configuration not stated)	-5%	13%	10%	7%	-1%
COCCn1c(-c2ccc(Br)cc2)csc1=Nc1cccnc1	-1%	-3%	45µM*	10%	-21%
CCOC(=O)c1cc(C)n(CC2CCC(C(=O)Nc3cc(OC)cc(OC)c3)CC2)c1C (configuration not stated)	·	·	·	·	-1%
O=C(Nc1nc2c(s1)CN(Cc1ccccc1)CC2)c1cccc(S(=O)(=O)N2CCc3ccccc32)c1	27%	19%	34%	?	28µM*
Cc1ccc(CNc2ccc3c(c2)OCO3)cc1	9%	-7%	9%	2%	28µM*
SMILES	EPAC1 antagonist	EPAC2 agonist	EPAC2 antagonist	EPAC1 agonist	USP1-UAF1 inh
Cc1cc(C(=O)c2cccs2)c(N)s1	1%	-1%	-1%	2%	-27%
CCOC(=O)C1=C(C)N=c2s/c(=C\c3ccc(OCC(=O)O)cc3)c(=O)n2C1c1ccc(OC(C)C)cc1 (configuration not stated)	56µM*	-29%	3%	-10%	?
COCCN1C(=O)c2[nH]nc(-c3ccccc3O)c2C1c1ccc(OCc2ccccc2)c(OC)c1 (configuration not stated)	·	·	·	·	-25%
O=C(CSc1nc2c(sc3ccccc32)c(=O)n1CCCN1CCOCC1)NCC1CCCO1 (configuration not stated)	-9%	6%	2%	4%	-5%
CCCCn1c(=O)[nH]c2nc3cc(N)ccc3nc2c1=O	78%	100µM*	117%	100µM*	28µM*
COCOCCn1cc(CN2CCS(=O)(=O)N(Cc3ccc(-c4ccc(F)cc4)cc3)C(CC(C)C)C2=O)nn1 (configuration not stated)	-17%	1%	13µM*	-19%	-9%
CCOC(=O)c1c(C)sc(-c2c(-c3ccc4c(c3)OCCO4)[nH]c3c2c(=O)n(C)c(=O)n3C)c1O	·	·	·	·	16µM*
Cc1cccc(N2CCN(C(=O)c3cc4ccc5cccnc5c4[nH]3)CC2C)c1 (configuration not stated)	·	·	·	·	-17%
CCc1ccc(CNc2ccc3c(c2)ncn3CC)cc1	?	3%	-12%	-6%	-21%
COc1ccc(-c2cc(C(F)(F)F)nc(SCC(=O)N3CCCCC3)n2)cc1	·	·	·	·	-22%
CCN(CC1COc2ccccc2O1)C(=O)CN1C(=O)NC(C)(c2ccc(C)cc2)C1=O (configuration not stated)	-16%	3%	9%	56µM*	-24%
Cn1nnnc1SCCCNCc1cc(Cl)ccc1OCc1ccc(F)cc1	·	·	·	·	-17%
COc1ccc(N(C)C(=O)Nc2ccc3nsnc3c2)cc1	-8%	-2%	2%	-15%	-18%
CCOc1ccc(-n2c(=O)c3c4c(sc3n(Cc3cccc(C)c3)c2=O)CCCC4)cc1	·	·	·	·	-6%
Cc1ccc2nc(SCC(=O)c3c(N)n(C4CC4)c(=O)[nH]c3=O)[nH]c2c1	-9%	27%	71µM*	-9%	-25%
COC(=O)Nc1ccc(OCc2ccccc2)cc1	13%	0%	10%	4%	-11%
Cc1ccc2c(c1)c(=O)c1c3n2CCN(C(=O)CCl)C3CC1 (configuration not stated)	-13%	-11%	14%	1%	32µM*
CCN(CC)CCCNc1oc(-c2ccc(OC)cc2)nc1C#N	·	·	·	·	-25%
Cc1ccc(C(CCN(Cc2ccccc2)C(=O)c2ccco2)c2ccco2)cc1 (configuration not stated)	50µM*	-2%	?	0%	-19%
COc1ccc(C(=O)Nc2ccccc2-c2nnn(CC(N)=O)n2)cc1	89µM*	-3%	-4%	-10%	-16%
C=CCN1C(=O)/C(=C/c2ccc(OCC(=O)O)cc2)S/C1=N/c1nccs1	6%	-26%	50µM*	-9%	-6%
COc1ccc(C2C(C(=O)c3cccs3)=C(O)C(=O)N2c2nnc(C)s2)cc1OC (configuration not stated)	12%	21%	53%	8%	4µM*
CCCc1nn2c(=O)cc(COc3ccc(/C=C(\C#N)C(=O)Nc4ccccc4)cc3)nc2s1	·	·	·	·	-20%
CS(=O)(=O)N1CCc2cc(C(=O)NCc3ccccc3)ccc21	·	·	·	·	-24%
